Assay results published in PubChem BioAssay (NCATS).
Records with an inconclusive call do not appear. Where a call stands in place of a potency, no number is given. Some compounds were tested as several samples or in several runs, with calls that do not always agree. Calls of active or inactive are those of the source. Unless noted, calls follow the shape of the dose curve; as a rule, active = well fitted curve in the direction sought with a large enough effect; inconclusive = small, poorly fitted or top-dose-only effect, or another doubt; inactive = no such curve, though single readings can be large; an effect the other way counts as inactive or inconclusive.

How the values were obtained:
[1] = biological target: Cytochrome P450 2C9 (Homo sapiens) (UniProt P11712); experiment: qHTS Assay for Inhibitors and Substrates of Cytochrome P450 2C9 (AID 883); also: nearly all actives have a fitted effect of over 60% in size
Method in brief: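 Luminescent read-out of deoxyluciferin hydroxylation, normalized to 57uM sulphaphenazole (AC100). Reaction: 10nM enzyme, 100uM Luciferin-H (equal to KM), 25mM KPO4, 10 min compound preincubation, then 60 min with NADPH regeneration, both at 37C.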

[2] = biological target: Cytochrome P450 3A4 (Homo sapiens) (UniProt P08684); experiment: qHTS Assay for Inhibitors and Substrates of Cytochrome P450 3A4 (AID 884); also: series mostly up to about 57 µM; nearly all actives have a fitted effect of over 50% in size
Method in brief: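 20 nM human CYP3A4 with 25 uM Luciferin-PPXE (at KM) in 200 mM KPO4, preincubated 10 min with compound; NADPH regeneration started a 60 min RT reaction. Luciferin detected by luminescence, normalized to 57 uM ketoconazole as full inhibition.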

[3] = biological target: Cytochrome P450 2C19 (Homo sapiens) (UniProt P33261); experiment: qHTS Assay for Inhibitors and Substrates of Cytochrome P450 2C19 (AID 899); also: nearly all actives have a fitted effect of over 60% in size
Method in brief: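 Luminescence readout of luciferin formed from 10uM Luciferin-H EGE (KM level) by 5 nM CYP2C19 in 50mM KPO4. 60 min NADPH-driven reaction at 37C after 10 min compound preincubation; data scaled to 57uM ketoconazole inhibition.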

[4] = qHTS for Inhibitors of Plasmodium falciparum (GB4) proliferation (AID 504315); also: nearly all actives have a fitted effect of over 50% in size; also: potency is read from the fitted curve at half-maximal effect
Method in brief: (§1)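 Erythrocytes infected with P. falciparum line (0.3% parasitemia, 2.5% hematocrit final) incubated with compounds 72 h at 37 °C, 5% CO2; SYBR Green lysis buffer added, fluorescence read next day. Normalized to 0.29 uM artemisinin and DMSO.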

[5] = qHTS for Inhibitors of Plasmodium falciparum (7G8) proliferation (AID 504316); also: nearly all actives have a fitted effect of over 65% in size; also: potency is read from the fitted curve at half-maximal effect; as to activity change, negative = inhibition: series mostly up to about 6.7 µM
Method in brief: as §1

[6] = biological target: Atrial natriuretic peptide receptor 1 (Homo sapiens) (UniProt P16066); experiment: Natriuretic polypeptide receptor (hNpr1) antagonism - Pilot CMLD screen (AID 1347052; calls by dose curve;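 also: HEK293 cells with hNpr1 stimulated by hNppA peptide at 0.1 nM; cGMP level read as GloSensor luciferase luminescence after agonist stimulation; series mostly up to about 9.2 µM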)
[7] = qHTS for Inhibitors of Plasmodium falciparum (HB3) proliferation (AID 504318); also: nearly all actives have a fitted effect of over 60% in size; also: potency is read from the fitted curve at half-maximal effect
Method in brief: as §1

[8] = qHTS for Inhibitors of Plasmodium falciparum (CP250) proliferation (AID 504320); also: potency is read from the fitted curve at half-maximal effect
Method in brief: as §1

Sequence of Atrial natriuretic peptide receptor 1 (Homo sapiens) (P16066 whole entry, looked up): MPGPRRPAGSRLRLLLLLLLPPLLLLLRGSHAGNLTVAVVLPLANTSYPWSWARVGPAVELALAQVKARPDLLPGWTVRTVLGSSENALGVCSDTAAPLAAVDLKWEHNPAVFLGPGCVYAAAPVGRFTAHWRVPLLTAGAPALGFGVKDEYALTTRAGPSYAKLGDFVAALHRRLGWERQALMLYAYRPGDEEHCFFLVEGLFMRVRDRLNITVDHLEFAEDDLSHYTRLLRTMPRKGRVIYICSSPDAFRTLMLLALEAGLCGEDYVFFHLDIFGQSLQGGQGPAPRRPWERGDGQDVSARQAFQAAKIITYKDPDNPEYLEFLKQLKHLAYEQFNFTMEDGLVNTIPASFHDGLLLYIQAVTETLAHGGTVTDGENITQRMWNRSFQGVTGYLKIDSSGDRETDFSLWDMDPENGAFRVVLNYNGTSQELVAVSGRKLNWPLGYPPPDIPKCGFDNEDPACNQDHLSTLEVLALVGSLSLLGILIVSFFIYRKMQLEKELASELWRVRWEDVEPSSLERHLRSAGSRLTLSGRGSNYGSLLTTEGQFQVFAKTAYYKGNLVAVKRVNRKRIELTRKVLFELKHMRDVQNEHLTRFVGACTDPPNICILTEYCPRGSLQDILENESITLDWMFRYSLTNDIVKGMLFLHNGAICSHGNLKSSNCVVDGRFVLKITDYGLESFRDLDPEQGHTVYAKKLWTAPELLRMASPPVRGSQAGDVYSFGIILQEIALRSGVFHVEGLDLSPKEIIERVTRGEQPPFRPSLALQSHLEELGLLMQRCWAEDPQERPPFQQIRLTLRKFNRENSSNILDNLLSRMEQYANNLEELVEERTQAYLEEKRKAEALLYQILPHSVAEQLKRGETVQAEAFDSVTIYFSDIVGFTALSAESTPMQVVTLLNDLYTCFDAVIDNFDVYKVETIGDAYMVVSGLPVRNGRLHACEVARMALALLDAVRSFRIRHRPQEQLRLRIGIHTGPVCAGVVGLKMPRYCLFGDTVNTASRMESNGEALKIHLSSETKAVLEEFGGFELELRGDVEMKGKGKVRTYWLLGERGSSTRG
Sequence of Cytochrome P450 3A4 (Homo sapiens) (P08684 whole entry, looked up): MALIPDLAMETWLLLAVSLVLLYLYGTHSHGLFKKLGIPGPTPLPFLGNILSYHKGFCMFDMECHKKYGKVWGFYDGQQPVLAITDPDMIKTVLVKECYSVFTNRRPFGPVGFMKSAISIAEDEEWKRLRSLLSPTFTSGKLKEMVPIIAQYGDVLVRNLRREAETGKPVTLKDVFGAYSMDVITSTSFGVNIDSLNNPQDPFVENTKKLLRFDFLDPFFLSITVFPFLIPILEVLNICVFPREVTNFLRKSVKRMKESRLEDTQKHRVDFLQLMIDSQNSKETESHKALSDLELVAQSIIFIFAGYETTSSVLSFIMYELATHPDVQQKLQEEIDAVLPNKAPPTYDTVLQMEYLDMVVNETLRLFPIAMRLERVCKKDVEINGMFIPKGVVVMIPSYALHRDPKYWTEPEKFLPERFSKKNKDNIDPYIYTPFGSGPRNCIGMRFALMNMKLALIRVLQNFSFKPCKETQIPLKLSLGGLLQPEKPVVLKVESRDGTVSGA
Sequence of Cytochrome P450 2C9 (Homo sapiens) (P11712 whole entry, looked up): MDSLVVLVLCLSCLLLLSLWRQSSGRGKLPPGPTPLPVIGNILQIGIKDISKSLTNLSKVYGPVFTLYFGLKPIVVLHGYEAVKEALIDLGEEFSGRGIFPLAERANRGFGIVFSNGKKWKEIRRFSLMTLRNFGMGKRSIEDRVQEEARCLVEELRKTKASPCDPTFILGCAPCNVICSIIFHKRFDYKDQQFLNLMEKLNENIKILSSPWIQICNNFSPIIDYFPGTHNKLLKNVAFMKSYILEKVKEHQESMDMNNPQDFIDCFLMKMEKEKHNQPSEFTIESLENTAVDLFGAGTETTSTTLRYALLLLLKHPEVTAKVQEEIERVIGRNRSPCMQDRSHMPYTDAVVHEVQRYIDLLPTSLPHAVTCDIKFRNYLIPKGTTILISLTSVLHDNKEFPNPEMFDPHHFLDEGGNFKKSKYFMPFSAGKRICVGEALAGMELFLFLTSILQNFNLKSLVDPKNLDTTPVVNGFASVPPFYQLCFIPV
Sequence of Cytochrome P450 2C19 (Homo sapiens) (P33261 whole entry, looked up): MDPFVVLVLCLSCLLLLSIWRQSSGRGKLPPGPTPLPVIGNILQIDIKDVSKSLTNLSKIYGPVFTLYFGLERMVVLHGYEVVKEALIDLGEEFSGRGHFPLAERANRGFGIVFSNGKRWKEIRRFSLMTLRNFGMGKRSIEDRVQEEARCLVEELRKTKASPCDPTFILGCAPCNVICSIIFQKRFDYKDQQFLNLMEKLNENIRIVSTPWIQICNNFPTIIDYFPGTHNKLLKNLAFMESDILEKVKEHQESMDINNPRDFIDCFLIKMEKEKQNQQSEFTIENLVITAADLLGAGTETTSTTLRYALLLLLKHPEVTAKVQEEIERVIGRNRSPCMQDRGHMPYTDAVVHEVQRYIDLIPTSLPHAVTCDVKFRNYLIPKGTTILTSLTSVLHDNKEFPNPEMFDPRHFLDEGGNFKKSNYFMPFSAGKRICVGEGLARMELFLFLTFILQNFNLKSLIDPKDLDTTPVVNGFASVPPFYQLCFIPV

Structure (SMILES): Cc1c(O)c(=O)ccn1Cc1ccccc1
- activity change, negative = inhibition [1]: -0.343% [at 11.4 µM] (inactive)
- activity change, negative = inhibition [2]: -6.33% [at 11.4 µM] (inactive)
- activity, negative = inhibition [3]: 38.4% [at 11.4 µM] (inactive)
- Potency [4]: inactive
- Potency [5]: inactive
- Potency [6]: inactive

Structure (SMILES): C#CCN1C(=O)[C@@]2(CC(C)=CC[C@@H](C)O2)c2ccccc21
- Potency [4]: inactive
- Potency [7]: inactive
- Potency [8]: inactive
- Potency [6]: inactive

Structure (SMILES): CCOC(=O)N1C2=NC(C(=O)OC)=C(C(=O)OC)[C@@H]3Nc4ccccc4[C@]23C[C@H]1C(=O)OC
- Potency [4]: 1.9 µM (active) and inactive
- Potency [5]: inactive
- Potency [8]: inactive
- Potency [6]: inactive

Structure (SMILES): c1ccc(CCc2nc(-c3ccccc3)oc2NC2CCCCC2)cc1
- Potency [4]: inactive
- Potency [7]: inactive
- Potency [6]: inactive

Structure (SMILES): CC(=O)OC[C@H]1O[C@H](C#Cc2ccccc2)C=C[C@@H]1OC(C)=O
- Potency [4]: inactive
- Potency [7]: inactive
- Potency [8]: inactive
- Potency [6]: inactive

Structure (SMILES): COC(=O)C1=C(C)N(CC2CC2)C(=O)NC1c1ccc(Br)cc1 (centres undefined)
- Potency [4]: inactive
- Potency [7]: inactive
- Potency [8]: inactive
- Potency [6]: inactive

Structure (SMILES): COc1cccc(-c2coc3ccc(Br)cc3c2=O)c1
- Potency [4]: inactive
- Potency [7]: inactive
- Potency [8]: inactive
- Potency [6]: inactive

Structure (SMILES): N#Cc1ccc2c(c1)C[C@]1(CCCCN3C(=O)c4ccccc4C3=O)Oc3cc(-c4ccccc4)oc(=O)c3[C@H]2O1
- Potency [4]: inactive
- Potency [7]: inactive
- Potency [8]: inactive
- Potency [6]: inactive

Structure (SMILES): COc1cc(OC)c([C@@H]2O[C@H](CO)[C@@H](O)[C@H](O)[C@@H]2O)c(OC)c1
- Potency [4]: inactive
- Potency [7]: inactive
- Potency [8]: inactive
- Potency [6]: inactive

Structure (SMILES): CC#C[C@H](C)[C@@H](OCOC)[C@H](C[C@H](C)Cc1cc(Br)cc(OCc2ccccc2)c1OC)OC
- Potency [4]: 1.51 µM (active)
- Potency [7]: 1.69 µM (active)
- Potency [6]: inactive

Structure (SMILES): CC1(OC(=O)c2ccc(Cl)nc2)C(=O)C=C2C=C(c3ccsc3)OC=C2C1=O (centres undefined)
- Potency [4]: inactive
- Potency [7]: inactive
- Potency [8]: inactive
- Potency [6]: inactive

Structure (SMILES): COc1ccc(-c2nc3c(c4c2C[C@H](c2ccccc2)OC4)CN(C(=O)NCc2ccco2)CC3)c(C)c1
- Potency [4]: inactive
- Potency [7]: inactive
- Potency [8]: inactive
- Potency [6]: inactive

Structure (SMILES): COCC=CC1=CC2=CC(=O)C(C)(OC(=O)c3cnc4ccccc4n3)C(=O)C2=CN1CCc1c[nH]c2ccccc12 (centres undefined)
- Potency [4]: inactive
- Potency [7]: inactive
- Potency [8]: inactive
- Potency [6]: inactive

Structure (SMILES): CCN1C(=NCc2cccc(C(F)(F)F)c2)NC(c2cccc(C(F)(F)F)c2)C(C(=O)OC)=C1C (centres undefined)
- Potency [4]: 0.0953 µM (active)
- Potency [7]: inactive
- Potency [8]: 0.757 µM (active)
- Potency [6]: inactive

Structure (SMILES): CCN1C(=NCc2cccc(C(F)(F)F)c2)NC(c2cccc(F)c2)C(C(=O)OC)=C1C (centres undefined)
- Potency [4]: 0.757 µM (active)
- Potency [7]: inactive
- Potency [6]: inactive

Structure (SMILES): CCCCc1nc2c(c3c1C[C@H](C)OC3)CN(S(=O)(=O)c1ccccc1C(=O)OC)CC2
- Potency [4]: inactive
- Potency [5]: inactive
- Potency [8]: inactive
- Potency [6]: inactive

Structure (SMILES): CCc1cc2c(nc1CC)CCN(CCC(C)=NOC[C@@H](O)COCc1ccco1)C2
- Potency [4]: inactive
- Potency [5]: 1.51 µM (active)
- Potency [8]: inactive
- Potency [6]: inactive

Structure (SMILES): CC1(OC(=O)C2CCCC2)C(=O)C=C2C=C(c3ccsc3)N(Cc3ccccc3)C=C2C1=O (centres undefined)
- Potency [4]: inactive
- Potency [5]: inactive
- Potency [8]: inactive
- Potency [6]: inactive

Structure (SMILES): N#Cc1ccc2c(c1)C[C@]1(c3ccsc3)Oc3c(c(=O)oc4ccccc34)[C@H]2O1
- Potency [4]: inactive
- Potency [7]: inactive
- Potency [8]: inactive
- Potency [6]: inactive

Structure (SMILES): COC(=O)C1=C(C(=O)OC)[C@@H]2Nc3ccccc3[C@@]23C[C@@H](C(=O)OC)N(C(=O)Nc2ccccc2F)C3=N1
- Potency [4]: inactive
- Potency [5]: inactive
- Potency [8]: inactive
- Potency [6]: inactive

Structure (SMILES): CCN1C(=NCCCOC(C)C)N[C@@H](CCc2ccccc2)[C@H](C(=O)NCCCOC(C)C)[C@H]1C
- Potency [4]: inactive
- Potency [7]: inactive
- Potency [6]: inactive

Structure (SMILES): COc1cccc([C@H]2Oc3ccc(OC)cc3C(=NO[C@H](C)CN3CCCc4nc(C)c(C)cc43)[C@H]2O)c1
- Potency [4]: inactive
- Potency [7]: inactive
- Potency [8]: inactive
- Potency [6]: inactive

Structure (SMILES): C[C@H]1C=CCC(=O)N[C@@H](c2ccc3ccccc3c2)[C@@H](C)C=CCC(=O)N[C@@H]1c1ccc2ccccc2c1
- Potency [4]: inactive
- Potency [7]: inactive
- Potency [8]: inactive
- Potency [6]: inactive

Structure (SMILES): COC(=O)[C@]1(CC=Cc2ccccc2)C=C[C@@H](C)[C@H](c2ccccc2Br)N1C(=O)C(F)(F)F
- Potency [4]: 1.69 µM (active)
- Potency [7]: 1.9 µM (active)
- Potency [6]: inactive

Structure (SMILES): COc1ccc(N2C(=O)N3[C@H](c4ccccc4)[C@@H](C)C[C@H]4c5ccccc5C[C@]43C2=O)cc1
- Potency [4]: inactive
- Potency [7]: inactive
- Potency [6]: inactive

Structure (SMILES): O=C1[C@H]2[C@@H]3[C@@H](O)[C@H](O)CC(=NOCc4ccccc4)[C@@H]3CC[C@H]2C(=O)N1Cc1ccc2c(c1)OCO2
- Potency [4]: inactive
- Potency [7]: inactive
- Potency [6]: inactive

Structure (SMILES): CC(C)=CCCC(C)=CCN1C(=O)[C@]2(O[C@H](COc3ccccc3)CC3=CCCC32)c2c(Br)cccc21 (some centres undefined)
- Potency [4]: 1.51 µM (active)
- Potency [7]: 1.69 µM (active)
- Potency [6]: inactive

Structure (SMILES): O=C1C2=C(C(=O)c3ccccc31)[C@H]1O[C@](c3ccsc3)(Cc3c1ccc1ccccc31)O2
- Potency [4]: inactive
- Potency [7]: inactive
- Potency [8]: inactive
- Potency [6]: inactive

Structure (SMILES): COc1ccc2c3c(c(=O)oc2c1)[C@H]1O[C@](CCCCN2C(=O)c4ccccc4C2=O)(Cc2cc(OC)c(OC)cc21)O3
- Potency [4]: 2.69 µM (active)
- Potency [7]: 1.51 µM (active)
- Potency [6]: inactive

Structure (SMILES): CC(=O)C1=C(C)N(Cc2ccccc2)C(=O)NC1CCc1ccccc1 (centres undefined)
- Potency [4]: inactive
- Potency [7]: inactive
- Potency [8]: inactive
- Potency [6]: inactive

Structure (SMILES): COc1cccc([C@@H]2Oc3ccc(Br)cc3C(=O)[C@@H]2O)c1
- Potency [4]: inactive
- Potency [7]: inactive
- Potency [8]: inactive
- Potency [6]: inactive

Structure (SMILES): COC(=O)C1=C(C(=O)OC)[C@@H]2N(C)c3ccc(OC)cc3[C@@]23C[C@@H](C(=O)OC)N(C(=O)NCCBr)C3=N1
- Potency [4]: 2.13 µM (active)
- Potency [7]: 2.13 µM (active)
- Potency [6]: inactive

Structure (SMILES): COc1cccc([C@H]2Oc3ccc(OC)cc3C(=NO[C@H](C)c3cn([C@H](CO)Cc4ccccc4)nn3)[C@H]2O)c1
- Potency [4]: inactive
- Potency [7]: inactive
- Potency [8]: inactive
- Potency [6]: inactive
